This passage reports sensor-assay potency score (higher = more potent) results from the OligoGym collection.
Further: reference of the scale not given here.

The target of one test is SIAE. Nature of the test: pooled miR-30 sensor sort-seq; sequence = guide strand. Conditions: shRNA.
For TTTCACACTGGTCACTTTCTTC, the sensor-assay potency score (higher = more potent) was -0.603.

Sequence TAGACAACTCCCTTGTAGCATT displayed a sensor-assay potency score (higher = more potent) of -0.9.

Sequence TATCTTGTTGTCCTTTTTCTGC yielded a sensor-assay potency score (higher = more potent) of -1.26.

For TAACACAGTCATCTGCATGTTA, the sensor-assay potency score (higher = more potent) is -0.177.

With TATCTGTAACACAGTCATCTGC, the sensor-assay potency score (higher = more potent) is -0.344.

For the sequence TTAAATATCTGTAACACAGTCA, the sensor-assay potency score (higher = more potent) came to 0.571.

Consider TACAGAGCCAGACATCTCCAAA, for which the sensor-assay potency score (higher = more potent) was -1.12.

TTGAGGTCCAATTTGTCTGTAG showed a sensor-assay potency score (higher = more potent) of 0.183.

Turning to TTTAACTCGAACAACAGTTTGC, the sensor-assay potency score (higher = more potent) was -0.109.

The next test deals with SIK3. The description is as above. Conditions: shRNA.
TATGATCTTGATAGCAACCTTG: the sensor-assay potency score (higher = more potent) was -0.675.

Sequence TAAATCACGATGAACAATGTTC gave a sensor-assay potency score (higher = more potent) of -0.457.

Turning to TACTTGAACTCTTACTGTCTTG, the sensor-assay potency score (higher = more potent) was -0.689.

In the case of TTCATAATTTGAACTTCCCGGA, the sensor-assay potency score (higher = more potent) is -0.153.

TCTAACACCAACATATGGCGGA showed a sensor-assay potency score (higher = more potent) of 0.184.

The sequence TTAATGACTGCAGTGTCTGTTC displayed a sensor-assay potency score (higher = more potent) of -0.0807.

On to TAGCTGAGCAGAATGTCTGTAA, for which the sensor-assay potency score (higher = more potent) was -0.0523.

With TTGAACTCTTACTGTCTTGGAA, the sensor-assay potency score (higher = more potent) was -0.119.

The sequence TCTGTTTGAACTTCCGACGTGC registered a sensor-assay potency score (higher = more potent) of 0.851.

TACATAAGCATCGTCGCTGTTC registered a sensor-assay potency score (higher = more potent) of -0.402.

TTAGTTGTTGGCATTCAGCTAT: the sensor-assay potency score (higher = more potent) is -0.107.

Turning to TTATCTATGATCTTGATAGCAA, the sensor-assay potency score (higher = more potent) was -0.377.

In a further test the target is SIPA1L2. The test is described as above. Conditions: shRNA.
As to TTCAGCACAGTTGTCTACCGAG, the sensor-assay potency score (higher = more potent) is -0.567.

Sequence TTGTCGAAGAATTAATTCCAGC gave a sensor-assay potency score (higher = more potent) of -1.01.

Consider TAGCTTGTGCTTCTCTTCTTGT, for which the sensor-assay potency score (higher = more potent) was -0.716.

The sequence TTATACATCTCTTCCTCTGTGC registered a sensor-assay potency score (higher = more potent) of 0.628.

TTGTTCATCAAGCTTGAGCAGC had a sensor-assay potency score (higher = more potent) of -0.923.

TACTTTTTGAACAGTGAGCTGA registered a sensor-assay potency score (higher = more potent) of 0.29.

TAGCGCTTCACTTTCTCCCTGT: the sensor-assay potency score (higher = more potent) was determined as 0.691.

TTGAACTTTGAAGAGGCTCTGC gave a sensor-assay potency score (higher = more potent) of 0.37.

The sequence TACAACATTCTTGGAATCCTTT came in with a sensor-assay potency score (higher = more potent) of -0.254.

Sequence TTGTCTTGTTTTTCCTTCCGAA had a sensor-assay potency score (higher = more potent) of -0.306.

As for TAATCTAATCCTGAGATGCGGA, the sensor-assay potency score (higher = more potent) was -0.642.

The sequence TAACAGTTCGAAGCTTTCGGAA had a sensor-assay potency score (higher = more potent) of -0.928.

Another test concerns the target SIRPD. The description is as above. The following applies: shRNA.
TTAATTTCCGGTTTGGCCCTGT gave a sensor-assay potency score (higher = more potent) of 0.897.

The sequence TTGCACATGGAACACATGTGTG returned a sensor-assay potency score (higher = more potent) of -0.922.

In the case of TTACTCTGGGAAAGTTACCTTG, the sensor-assay potency score (higher = more potent) is -0.709.

As to ATTTATTGTACGATCAAGCTGG, the sensor-assay potency score (higher = more potent) stood at 0.545.

In turn, TACAGTCTGTGACATCTCCGTT gave a sensor-assay potency score (higher = more potent) of -0.562.

The sequence TACTCCTTGATAGCTCTTCCTT registered a sensor-assay potency score (higher = more potent) of -0.857.

For TTGTAGATTAATTTCCGGTTTG, the sensor-assay potency score (higher = more potent) was -0.577.
